From PubChem BioAssay (NCATS)
Inconclusive results are not listed. Entries that show only a call come without a potency. Unmarked numbers belong to inactive results. Calls of active or inactive are those of the source. Calls follow the shape of the dose curve; as a rule, active = well fitted cell-killing curve with a large enough effect; inconclusive = small, poorly fitted or top-dose-only effect, or effect the other way; inactive = flat fitted curve, though single readings scatter. *1 amine or outer side, *2 acyl side, *3 side chain or, on linkers, in order; H or OH if unused. Where a SMILES comes first, the peptide text is derived from it. Bridges are numbered along the chain shown (N, C = ends). [ ]: non-standard residue; d: D form. The star is where a group is joined. ξ: configuration not given here. ξhTyr(3S-OH,4S-OH,3'-OSO3H) = NC(C(=O)O)[C@H](O)[C@@H](O)c1ccc(O)c(OS(=O)(=O)O)c1; Orn(4R-OH,5R-OH) = O=C([C@H](C[C@@H](O)[C@@H](O)N[*:3])N[*:1])[*:2]; X2 = CCCCCOc1ccc(-c2cc(-c3ccc(C(=O)*)cc3)no2)cc1; X3 = C[C@H]1CN([*:1])C(C(=O)[*:2])[C@H]1O; ξGln(3R-OH) = NC(=O)C[C@@H](O)C(N)C(=O)O; ξPro(4R-OH) = O=C(O)C1C[C@@H](O)CN1; ξThr(3R) = C[C@@H](O)C(N)C(=O)O

How the values were obtained:
Test in all cases: Primary qHTS to identify gynecologic anti-cancer compounds using libraries of approved drugs and bioactive compounds (AID 1345084); also: nearly all actives have a fitted effect of over 55% in size
C33A = settings: Gynecologic cancer cell panel viability, ATPlite luminescence, 48 h; series mostly up to 57.5 µM
Outline: (§1)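 Cells, 1,000 per well, were allowed to settle for 16 h at 37 C before compound addition. Five concentrations were tested for 48 h, and viability was read by ATPlite luminescence after 15 min at room temperature.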

CAOV3 = settings: Gynecologic cancer cell panel viability, ATPlite luminescence, 48 h; series mostly up to 57.5 µM
Outline: as §1

CASKI = settings: Gynecologic cancer cell panel viability, ATPlite luminescence, 48 h; series mostly up to 57.5 µM
Outline: as §1

Es-2 = settings: Gynecologic cancer cell panel viability, ATPlite luminescence, 48 h; series mostly up to 57.5 µM
Outline: as §1

HeLa = settings: Gynecologic cancer cell panel viability, ATPlite luminescence, 48 h; series mostly up to 57.5 µM
Outline: as §1

Hek293T = settings: Gynecologic cancer cell panel viability, ATPlite luminescence, 48 h, control line for the selectivity index; series mostly up to 57.5 µM
Outline: as §1

JEG-3 = settings: Gynecologic cancer cell panel viability, ATPlite luminescence, 48 h; series mostly up to 57.5 µM
Outline: as §1

OV90 = settings: Gynecologic cancer cell panel viability, ATPlite luminescence, 48 h; series mostly up to 57.5 µM
Outline: as §1

PA-1 = settings: Gynecologic cancer cell panel viability, ATPlite luminescence, 48 h; series mostly up to 57.5 µM
Outline: as §1

Tov-21-G = settings: Gynecologic cancer cell panel viability, ATPlite luminescence, 48 h; series mostly up to 57.5 µM
Outline: as §1

Tov112D = settings: Gynecologic cancer cell panel viability, ATPlite luminescence, 48 h; series mostly up to 57.5 µM
Outline: as §1

SKOV3 = settings: Gynecologic cancer cell panel viability, ATPlite luminescence, 48 h; series mostly up to 57.5 µM
Outline: as §1
Potency is read from the fitted curve at half-maximal effect.

COc1ccc(C2COc3cc(O)ccc3C2)c(O)c1OC (configuration not stated)
Potency (C33A): inactive
Potency (CAOV3): inactive
outcome (CASKI): inactive
Potency (Es-2): inactive
Potency (HeLa): inactive
Potency (Hek293T): inactive
Potency (JEG-3): inactive
Potency (OV90): inactive
Potency (PA-1): inactive
Potency (Tov-21-G): inactive
Potency (Tov112D): inactive

C=C1C2(C)CC3C4(C)OC(C5OC56C4=CC(=O)OC6(C)C)C3(C)C13C(=O)OC(C)C3(O)C2=O (configuration not stated)
Potency (C33A): inactive
Potency (CAOV3): inactive
outcome (CASKI): inactive
Potency (Es-2): inactive
Potency (HeLa): inactive
Potency (Hek293T): inactive
Potency (JEG-3): inactive
Potency (OV90): inactive
Potency (SKOV3): inactive
Potency (Tov-21-G): inactive
Potency (Tov112D): inactive

CC1(C)C2CCC1(C)C(OC(=O)C(O)(CC(=O)O)CC(=O)O)C2 (configuration not stated)
Potency (C33A): inactive
Potency (CAOV3): inactive
outcome (CASKI): inactive
Potency (Es-2): inactive
Potency (HeLa): inactive
Potency (JEG-3): inactive
Potency (OV90): inactive
Potency (PA-1): inactive
Potency (SKOV3): inactive
Potency (Tov-21-G): inactive
Potency (Tov112D): inactive

COc1ccc(C(=O)CC(=O)O)c2c1C=CC(C)(C)O2
Potency (C33A): inactive
Potency (CAOV3): inactive
outcome (CASKI): inactive
Potency (Es-2): inactive
Potency (HeLa): inactive
Potency (Hek293T): inactive
Potency (JEG-3): inactive
Potency (OV90): inactive
Potency (PA-1): inactive
Potency (Tov-21-G): inactive
Potency (Tov112D): inactive

COc1c(C)c(OCC=C(C)C)cc2c1CNC2=O
Potency (C33A): inactive
Potency (CAOV3): inactive
outcome (CASKI): inactive
Potency (Es-2): inactive
Potency (HeLa): inactive
Potency (Hek293T): inactive
Potency (JEG-3): inactive
Potency (OV90): inactive
Potency (SKOV3): inactive
Potency (Tov-21-G): inactive
Potency (Tov112D): inactive

O=C(NC/C=C/CN1CCN(c2cccc(Cl)c2Cl)CC1)c1ccc(-c2ccccn2)cc1
Potency (C33A): inactive
Potency (CAOV3): inactive
outcome (CASKI): inactive
Potency (Es-2): inactive
Potency (HeLa): inactive
Potency (Hek293T): inactive
Potency (JEG-3): inactive
Potency (OV90): inactive
Potency (Tov-21-G): inactive
Potency (Tov112D): inactive

C/C=C/C=C/[C@@H]1O[C@](O)([C@H](CC)C(=O)NC/C=C/C=C(\C)[C@@H](OC)[C@@H](C)[C@@H]2O[C@H](/C=C/C=C/C=C(\C)C(=O)c3c(O)ccn(C)c3=O)[C@H](O)[C@@H]2O)[C@H](O)[C@H](O)C1(C)C
activity change, negative = cytotoxicity (C33A): 0.106% [at 11.6 µM]
activity change, negative = cytotoxicity (CAOV3): 11.3% [at 11.6 µM]
activity change, negative = cytotoxicity (CASKI): -1.78% [at 11.6 µM]
activity change, negative = cytotoxicity (Es-2): -3.84% [at 11.6 µM]
activity change, negative = cytotoxicity (HeLa): 12.5% [at 11.6 µM]
activity change, negative = cytotoxicity (Hek293T): -0.774% [at 11.6 µM]
activity change, negative = cytotoxicity (JEG-3): -3.88% [at 11.6 µM]
activity change, negative = cytotoxicity (OV90): -4.64% [at 11.6 µM]
activity change, negative = cytotoxicity (PA-1): -1.69% [at 11.6 µM]
activity change, negative = cytotoxicity (Tov-21-G): -0.814% [at 11.6 µM]
activity change, negative = cytotoxicity (Tov112D): -0.13% [at 11.6 µM]

CCOc1ccc(-c2nn3ncccc3c2-c2ccc(S(C)(=O)=O)cc2)cc1
Potency (C33A): inactive
Potency (CAOV3): inactive
outcome (CASKI): inactive
Potency (Es-2): inactive
Potency (HeLa): inactive
Potency (Hek293T): inactive
Potency (OV90): inactive
Potency (PA-1): inactive
Potency (SKOV3): inactive
Potency (Tov-21-G): inactive
Potency (Tov112D): inactive

CC(=O)OC12CC(C)C(OC(=O)c3ccccc3)C1/C=C(/C)C(OC(=O)c1ccccc1)CC(=O)C(C)(C)/C=C/C(C)C2=O (configuration not stated)
Potency (C33A): inactive
Potency (CAOV3): inactive
outcome (CASKI): inactive
Potency (Es-2): 2.82 µM (active)
Potency (HeLa): inactive
Potency (Hek293T): inactive
Potency (OV90): inactive
Potency (PA-1): inactive
Potency (SKOV3): inactive
Potency (Tov-21-G): inactive
Potency (Tov112D): inactive

COc1ccccc1N1CCN(CCCCNC(=O)c2ccc(-c3cscn3)cc2)CC1
Potency (C33A): inactive
Potency (CAOV3): inactive
outcome (CASKI): inactive
Potency (Es-2): inactive
Potency (HeLa): inactive
Potency (Hek293T): inactive
Potency (JEG-3): inactive
Potency (OV90): inactive
Potency (PA-1): inactive
Potency (Tov-21-G): inactive
Potency (Tov112D): inactive

O=C(Cn1c2ccccc2c2nc3n(c(=O)c21)CCS3)N1CCCC1
Potency (C33A): inactive
Potency (CAOV3): inactive
outcome (CASKI): inactive
Potency (Es-2): inactive
Potency (HeLa): inactive
Potency (Hek293T): inactive
Potency (JEG-3): inactive
Potency (OV90): inactive
Potency (PA-1): inactive
Potency (Tov-21-G): inactive
Potency (Tov112D): inactive

CCCCCOc1ccc(-c2cc(-c3ccc(C(=O)N[C@H]4C[C@@H](O)[C@@H](O)NC(=O)C5[C@@H](O)[C@@H](C)CN5C(=O)C([C@H](O)CC(N)=O)NC(=O)C([C@H](O)[C@@H](O)c5ccc(O)c(OS(=O)(=O)O)c5)NC(=O)C5C[C@@H](O)CN5C(=O)C([C@@H](C)O)NC4=O)cc3)no2)cc1 (stereo partly drawn) (X2-[Orn(4R-OH,5R-OH)][ξThr(3R)][ξPro(4R-OH)][ξhTyr(3S-OH,4S-OH,3'-OSO3H)][ξGln(3R-OH)][X3]; lactam 1-C)
Potency (C33A): inactive
Potency (CAOV3): inactive
Potency (Es-2): inactive
Potency (HeLa): inactive
Potency (Hek293T): inactive
Potency (JEG-3): inactive
Potency (OV90): inactive
Potency (PA-1): inactive
Potency (SKOV3): inactive
Potency (Tov-21-G): inactive
Potency (Tov112D): inactive

Cc1ncc(NC(=O)c2ccc(CN3CCN(C)CC3)c(C(F)(F)F)c2)cc1Nc1nccc(-c2cccnc2)n1
Potency (C33A): inactive
Potency (CAOV3): inactive
outcome (CASKI): inactive
Potency (Es-2): inactive
Potency (HeLa): inactive
Potency (Hek293T): inactive
Potency (JEG-3): inactive
Potency (PA-1): inactive
Potency (SKOV3): inactive
Potency (Tov-21-G): inactive
Potency (Tov112D): inactive

Fc1ccccc1-c1nc2ccn(Cc3ccc(-c4ccc(C(F)(F)F)cc4C(F)(F)F)nn3)cc-2n1
Potency (C33A): inactive
Potency (CAOV3): inactive
outcome (CASKI): inactive
Potency (Es-2): inactive
Potency (HeLa): inactive
Potency (Hek293T): inactive
Potency (JEG-3): inactive
Potency (OV90): inactive
Potency (Tov-21-G): inactive
Potency (Tov112D): inactive
